HT1080-NT tox: kills 2HG-producing HT-1080-NT fibrosarcoma cells | HT-1080-NT fibrosarcoma viability, CellTiter-Glo ATP luminescence, 48 h | Potency, µM (doses to about 46.1 µM), actives largely listed as cytotoxic | 360,000 tested, 1.6% active | AID 686970;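 further: NT is the 2HG producing partner of a matched IDH1 knockdown line; nearly all actives have a fitted effect of over 55% in size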
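750 cells/well, RPMI + 5% FBS; 2 h settle, compound pin-transfer, 48 h at 37 degrees C. CellTiter-Glo 10 min RT, luminescence. Normalized to DMSO and media-only wells.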
HT1080 IDH1KD tx: kills HT-1080 cells with IDH1 knockdown. HT-1080 IDH1 knockdown viability, ATP luminescence, 48 h. Potency, µM (series often up to 46.1 µM), most hits filed as cytotoxic. 360,000 tested, 2% active. AID 686971
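Assay cells: HT-1080 with IDH1 knockdown, 750 per well, RPMI/5% FBS. Exposure: 48 h at 37 °C following 2 h pre-incubation. Read: CellTiter-Glo luminescence; fitted concentration-response, curve class assigned.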
MCF10A rereplic: induces DNA re-replication in MCF 10a normal breast cells | MCF 10A DNA re-replication, Hoechst nuclear intensity, 48 h | Potency, µM (titrated, usually from 46.1 µM), most hits filed as activators | 350,000 tested, 2.9% active | AID 624296; further: nearly all actives have a fitted effect of over 50% in size
KB-V1 MDR tox: kills drug-selected multidrug resistant KB-V1 cells; KB-V1 MDR cells viability, CellTiter-Glo, 72 h; Potency, µM (top dose mostly 46.1 µM), usual class: cytotoxic; 400,000 tested, 3.4% active; further: nearly all actives have a fitted effect of over 60% in size
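Cytotoxicity via CellTiter-Glo luminescence after 72 h compound exposure at 37 degrees C. Cells: drug-selected KB-V1 line, DMEM phenol-red free plus 10% FBS. Compounds tested at multiple concentrations; normalized data fitted to concentration-effect curves.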
SW480 rerep: induces DNA re-replication in SW480 colon adenocarcinoma cells; SW480 DNA re-replication, Hoechst DNA content imaging, 48 h; Potency, µM (top dose mostly 46.1 µM), hits mostly activators; 340,000 tested, 1.8% active; AID 624297; further: nearly all actives have a fitted effect of over 55% in size
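First, 250 cells per well were seeded. Next, compound or vehicle (23 nL) was pinned in, plates sat 48 hr at 37 C. Finally Hoechst was added for 40 min before fluorescence scanning.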
KB-3-1 tox: KB-3-1 parental cell cytotoxicity | KB-3-1 viability, CellTiter-Glo ATP luminescence, 72 h | Potency, µM (doses to about 46.1 µM), hits mostly cytotoxic | 400,000 tested, 1.4% active | AID 1347075; further: nearly all actives have a fitted effect of over 60% in size
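Multi-concentration cytotoxicity screen in KB-3-1 cells grown in DMEM lacking phenol red with 10% FBS. After 72 h at 37 °C with compound, ATP-dependent luminescence was recorded.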
Of the large screens only hits and unclear results are named; the others gave an inactive call; ! = not active in a repeat. Most compounds without a hit are left out; they make up all but 8% or so of the library. The call rests on the fitted dose curve; in most records, active means well fitted curve in the direction sought with a large enough effect; inconclusive means small, poorly fitted or top-dose-only effect, or another doubt; inactive means no such curve, though single readings can be large; an effect the other way counts as inactive or inconclusive.

CCOC(=O)c1noc2ncn(CC(=O)Nc3ccc(OC)c(Cl)c3)c(=O)c12	none (no result: HT1080-NT tox, HT1080 IDH1KD tx, MCF10A rereplic, SW480 rerep)
CC(C)(C)C(=O)Nc1ccc(N2CCN(C(=O)c3cccs3)CC2)cc1	none (no result: MCF10A rereplic, SW480 rerep)
CCCCCCCCCCCC[n+]1ccc(/C=C/c2c[nH]c3ccccc23)c2ccccc21	KB-3-1 tox inconclusive (no result: HT1080-NT tox, HT1080 IDH1KD tx, MCF10A rereplic, SW480 rerep)
COC(=O)CC1=C(C(=O)OC)C(c2cccs2)C(C#N)=C(N)O1 (centres undefined)	none
Cc1ccc(C(=O)N/C(=C\c2ccc(-c3cc(Cl)ccc3Cl)o2)C(=O)NCc2cccnc2)cc1	KB-V1 MDR tox 16µM, KB-3-1 tox inconclusive
Cc1ccc(-c2cn3nc(-c4ccccc4)c(-c4ccccc4)nc3n2)cc1	MCF10A rereplic inconclusive, SW480 rerep 18µM
CCn1c(SCC(=O)NCc2ccco2)nnc1-c1ccc(N(C)C)cc1	none (no result: HT1080-NT tox, HT1080 IDH1KD tx, MCF10A rereplic, SW480 rerep)
Cc1ccc(S(=O)(=O)C2CS(=O)(=O)CC2O)cc1 (centres undefined)	none
OC[C@@H]1CN(Cc2ccc(F)cc2)C[C@H](n2cnc3c(Nc4ccccc4)ncnc32)O1	none (no result: MCF10A rereplic, SW480 rerep)
CCCCOc1ccc(CNC(=S)N/N=C/c2ccc(OC)c(OC)c2)cc1	KB-V1 MDR tox 18µM, SW480 rerep inconclusive, KB-3-1 tox inconclusive
Nc1cc(=O)[nH]c(SCCSc2ccccc2F)n1	KB-V1 MDR tox inconclusive, KB-3-1 tox inconclusive
CCN(CC)C(=O)[C@H]1C[C@H](CC(=O)NC/C=C(\C)CCC=C(C)C)C(=O)N2CCc3c([nH]c4cc(-c5ccco5)ccc34)[C@]12C	HT1080-NT tox inconclusive, HT1080 IDH1KD tx inconclusive, MCF10A rereplic 20.6µM, KB-V1 MDR tox inconclusive, KB-3-1 tox inconclusive
Cc1cccc(NCc2nnc(-c3ccccc3)o2)c1C	KB-V1 MDR tox 18µM
Cc1ccc(-c2noc(-c3ccccc3NC(=O)C3CC(=O)N(c4ccc(C)cc4)C3)n2)cc1 (centres undefined)	none (no result: HT1080-NT tox, HT1080 IDH1KD tx, MCF10A rereplic, SW480 rerep)
CCOc1ccc(-c2nc(CNC(=O)NC3CCCCC3)c(C)o2)cc1	none (no result: HT1080-NT tox, HT1080 IDH1KD tx, MCF10A rereplic, SW480 rerep)
Cc1nc(-c2ccccc2)sc1CCNS(=O)(=O)c1ccccc1	KB-V1 MDR tox inconclusive (no result: HT1080-NT tox, HT1080 IDH1KD tx, MCF10A rereplic, SW480 rerep)
COc1ccc(OC)c2[nH]c(=O)c(CCNC(=O)c3ccc(S(=O)(=O)N4CCCCC4)cc3)cc12	KB-V1 MDR tox 8.2µM
COc1ccc(NC(=O)COc2cccc3c2CCN(Cc2cccnc2)C3=O)c(OC)c1	KB-V1 MDR tox 5.2µM, SW480 rerep inconclusive
CCCCNC(=S)N(C)/N=C/c1c(C)[nH]c2ccccc12	MCF10A rereplic inconclusive, KB-V1 MDR tox inconclusive
Cc1cccc(Cn2c(=O)n(Cc3ccccc3)c(=O)c3sc4ccccc4c32)c1	none (no result: HT1080-NT tox, HT1080 IDH1KD tx, MCF10A rereplic, SW480 rerep)
O=C(Nc1cc(C(=O)N2CCN(c3ccccc3)CC2)ccc1Cl)c1cccs1	KB-V1 MDR tox 8.2µM
CC1CCN(C(=O)Cn2c(SCC(=O)Nc3nccs3)nc3ccccc32)CC1	KB-V1 MDR tox 4.6µM
Cc1ccc(-c2cn3c(n2)sc2cc(C(=O)NCc4cccs4)ccc23)cc1	none (no result: HT1080-NT tox, HT1080 IDH1KD tx, MCF10A rereplic, SW480 rerep)
FC(F)(F)c1cccc(-c2nc3nc(Cl)c(Cl)nc3[nH]2)c1	HT1080-NT tox inconclusive, HT1080 IDH1KD tx inconclusive, MCF10A rereplic inconclusive, KB-V1 MDR tox inconclusive, SW480 rerep inconclusive, KB-3-1 tox 2.6µM!
Cc1c(/C=N/NC(=O)C(NC(=O)c2ccc3c(c2)OCO3)C(C)C)c2ccccc2n1C (centres undefined)	KB-V1 MDR tox 18µM, SW480 rerep inconclusive
CN1CCN(S(=O)(=O)c2ccc3ccccc3c2)CC1	SW480 rerep inconclusive
O=C(CC(O)(c1ccccc1)c1ccccc1)Nc1ccccn1	KB-V1 MDR tox 15µM
COc1cc(CNc2ccc(O)cc2)cc(Br)c1OCc1ccccc1	HT1080-NT tox inconclusive, MCF10A rereplic 23µM, SW480 rerep inconclusive
COC(=O)c1c(-c2ccc(Br)cc2)csc1NC(=O)Cc1ccc(OC)c(OC)c1	KB-V1 MDR tox 7.3µM, KB-3-1 tox inconclusive
COc1ccc(CC(=O)N/N=C/c2c(C)n(C)c3ccccc23)cc1OC	HT1080-NT tox inconclusive, HT1080 IDH1KD tx 13µM, MCF10A rereplic 7.3µM, KB-V1 MDR tox inconclusive, SW480 rerep 15µM, KB-3-1 tox inconclusive
COc1ccc(Cl)cc1NC(=O)C1COc2ccccc2O1 (centres undefined)	none
CCOC(=O)N1CCN(C(=O)/C(=C/c2ccc(OC)c(OC)c2)NC(=O)c2ccccc2)CC1	SW480 rerep inconclusive

High-throughput results (PubChem BioAssay)
